ABCB6 inh 2: human ABCB6 transporter inhibition; K562-ABCB6 porphyrin accumulation, flow cytometry, 1 h; hits give low values; fluorescence ratio to DMSO, % at 10 µM; 360,000 compounds, 0.19% hits; Q9NP58;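 active means fluorescence ratio to DMSO below 75%, the collection mean minus 3 SD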;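 further: signal is porphyrin accumulated inside mitochondria; 100% equals median channel fluorescence of DMSO control wells; lower ratio means ABCB6 inhibition with less porphyrin fluorescence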
Target sequence (Q9NP58 whole entry, looked up): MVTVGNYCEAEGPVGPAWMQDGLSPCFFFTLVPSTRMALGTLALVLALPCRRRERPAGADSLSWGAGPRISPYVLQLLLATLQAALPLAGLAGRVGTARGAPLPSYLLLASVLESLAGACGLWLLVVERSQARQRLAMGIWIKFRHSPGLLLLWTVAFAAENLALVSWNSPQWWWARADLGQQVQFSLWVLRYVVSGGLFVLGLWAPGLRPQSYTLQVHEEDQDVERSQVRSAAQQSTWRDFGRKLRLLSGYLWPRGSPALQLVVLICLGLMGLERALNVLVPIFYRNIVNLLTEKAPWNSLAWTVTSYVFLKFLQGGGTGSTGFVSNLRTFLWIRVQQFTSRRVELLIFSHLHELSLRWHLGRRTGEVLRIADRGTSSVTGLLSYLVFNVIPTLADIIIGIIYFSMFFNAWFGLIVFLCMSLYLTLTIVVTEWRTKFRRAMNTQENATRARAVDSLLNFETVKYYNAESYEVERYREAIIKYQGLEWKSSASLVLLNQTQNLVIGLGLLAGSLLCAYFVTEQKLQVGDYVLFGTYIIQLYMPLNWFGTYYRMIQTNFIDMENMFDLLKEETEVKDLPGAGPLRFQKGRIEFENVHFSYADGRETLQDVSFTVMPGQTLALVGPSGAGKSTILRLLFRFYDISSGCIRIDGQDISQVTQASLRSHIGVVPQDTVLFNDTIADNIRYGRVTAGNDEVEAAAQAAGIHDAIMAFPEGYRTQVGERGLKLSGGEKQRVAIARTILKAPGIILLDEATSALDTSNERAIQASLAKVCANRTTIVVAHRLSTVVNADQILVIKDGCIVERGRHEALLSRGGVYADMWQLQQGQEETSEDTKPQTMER
bovine MsrA act: bovine methionine sulfoxide reductase A activation; AID 602163; activation, % at 10.6 µM; 360,000 compounds, 0.3% hits; purified bovine MsrA, absorbance read-out; in the data active means activation above about 7.5%;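 further: 0% = vehicle and 100% = reference activator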
MsrA inhibitor: inhibits bovine methionine sulfoxide reductase A; purified bovine MsrA, absorbance read-out; inhibition, % at 15.5 µM; 360,000 compounds, 0.75% hits; in the data active means inhibition above about 4.5%;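 further: 0% = vehicle wells with enzyme and 100% = reference inhibitor wells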
SMARCA2 activ: SMARCA2 function activation, primary screen; MG213 cells, MMTV-luciferase reporter, dexamethasone, overnight; activation, % at 9.1 µM; 370,000 compounds, 1% hits; in the data active means activation above about 7.8%;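 further: 0% = vehicle wells and 100% = reference activator wells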
SMARCA2 act conf: confirmation of SMARCA2 (BRM) function activators; activation, % at 9.1 µM; MG213 cells, MMTV-luciferase with dexamethasone, luminescence, overnight; MG213 cells expressing E1A, Rb sequestered; DMSO wells 0%, reference activator 100%; shares compounds with SMARCA2 activ; 3,500 compounds, 30% hits;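 active means activation above its plate's cutoff, the mean activation of tested wells plus 3 SD, cut at about 7.9% in these data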
VP16 Luc act: activates GAL4-VP16 luciferase, flagging SMARCA2 activator hits. shares compounds with SMARCA2 activ. activation, % at 9.1 µM. 3,500 compounds, 41% hits. HEK293 GAL4-VP16 pG5luc reporter, luciferase luminescence; scaled: DMSO wells 0%, SAHA wells 100%. AID 686939;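 active means activation above the solvent-only control well mean plus 3 SD, averaged across control plates, cut at about 5.2% in these data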
Numbers without * were called inactive. Rows were chosen to be rich in hits. Some 2.1% of all compounds tested hit in one or more screens of this group.

COc1cccc(C(=O)/C=C/Nc2ccc(S(=O)(=O)Nc3onc(C)c3C)cc2)c1 was read as ABCB6 inh 2 98, bovine MsrA act -3, MsrA inhibitor 1, SMARCA2 activ 12*, SMARCA2 act conf -1 and VP16 Luc act 0.
Screening CN(C)c1ccc(/C=C(\C#N)c2ccccn2)cc1 returned ABCB6 inh 2 95, bovine MsrA act -2, MsrA inhibitor 0 and SMARCA2 activ 0.
Screening Cc1cccc(NC(=O)CN2C(=O)N/C(=C/c3ccc(C)o3)C2=O)c1 returned ABCB6 inh 2 103, bovine MsrA act -9, MsrA inhibitor 1, SMARCA2 activ 9.1*, SMARCA2 act conf 2 and VP16 Luc act 1.
For O=C(Nc1nc(-c2cccc(Br)c2)cs1)Oc1ccccc1 the results were ABCB6 inh 2 99, bovine MsrA act -5, MsrA inhibitor 0, SMARCA2 activ 8.4*, SMARCA2 act conf 8.0* and VP16 Luc act 4.
CCC(=O)Nc1cccc(NC(=S)NC(=O)c2ccccc2Cl)c1 was read as ABCB6 inh 2 95, bovine MsrA act 0, MsrA inhibitor 2 and SMARCA2 activ 0.
Screening O=C(COC(=O)c1ccc(S(=O)(=O)N2CCCC2)cc1)Nc1cccc(F)c1 returned ABCB6 inh 2 83, bovine MsrA act -3, MsrA inhibitor 0, SMARCA2 activ 10*, SMARCA2 act conf 1 and VP16 Luc act 0.
Screening Cc1ccc(-c2c(NC(=O)c3cccc(C)c3)nc3ncccn23)cc1 returned SMARCA2 activ 0.
Cc1cc(N2CCOCC2)nc2ccc(NC(=O)CCC(=O)N3CCN(c4ccccc4)CC3)cc12 was read as ABCB6 inh 2 99, bovine MsrA act -6, MsrA inhibitor 0, SMARCA2 activ 8.2*, SMARCA2 act conf 2 and VP16 Luc act 5.4*.
O=C(c1ccc(-c2cc(Cl)ccc2Cl)o1)N1CCOCC1 was read as ABCB6 inh 2 98, bovine MsrA act -10, MsrA inhibitor 0, SMARCA2 activ 8.8*, SMARCA2 act conf 3 and VP16 Luc act 2.
COc1cc(C(=O)NCCOc2cccc3cccnc23)cc(OC)c1OC was read as ABCB6 inh 2 99, bovine MsrA act 0, MsrA inhibitor 1, SMARCA2 activ 11*, SMARCA2 act conf -6 and VP16 Luc act 4.
For O=[N+]([O-])c1cccc(OCCCN2CCC(C(O)(c3ccccc3)c3ccccc3)CC2)c1 the results were SMARCA2 activ -3.
For CC(C)CN1C(=O)[C@@]2(CC(=O)N(C)C2c2ccccc2)c2cc(-n3cc(-c4ccccc4)nn3)ccc21 (stereo partly drawn) the results were SMARCA2 activ -5.
`O=C(/C=C/c1ccccc1)CC(=O)c1ccccc1O` gave ABCB6 inh 2 104, bovine MsrA act -4, MsrA inhibitor 1 and SMARCA2 activ 6.
CNS(=O)(=O)c1cc(C(=O)OCC(=O)NC2CCCc3ccccc32)ccc1Cl (stereo not drawn) was read as ABCB6 inh 2 98, bovine MsrA act -5, MsrA inhibitor 0 and SMARCA2 activ -2.
Screening Cc1cc(C)nc(Nc2nc(=O)c3ccccc3s2)n1 returned ABCB6 inh 2 106, bovine MsrA act 4, MsrA inhibitor -1, SMARCA2 activ 8.8*, SMARCA2 act conf 4 and VP16 Luc act 14*.
COc1ccccc1NC(=O)c1c[nH]c2ccccc12 was read as ABCB6 inh 2 101, bovine MsrA act 0, MsrA inhibitor 0, SMARCA2 activ 10*, SMARCA2 act conf 4 and VP16 Luc act 4.
Screening CCOC(=O)c1sc(=NC(=O)c2cccs2)n(C)c1C returned ABCB6 inh 2 83, bovine MsrA act -14, MsrA inhibitor 0, SMARCA2 activ 12*, SMARCA2 act conf 8 and VP16 Luc act 14*.
For N#C/C(=C\c1ccc([N+](=O)[O-])cc1)c1ccccn1 the results were ABCB6 inh 2 104, bovine MsrA act -4, MsrA inhibitor 3, SMARCA2 activ 10*, SMARCA2 act conf 6 and VP16 Luc act 6.7*.
For O=C(/C=C/c1ccccc1)c1ccc(NC2=NCCCS2)cc1 the results were ABCB6 inh 2 101, bovine MsrA act -4, MsrA inhibitor 0 and SMARCA2 activ 5.
For CC(COc1cccc(C(F)(F)F)c1)CN1CCC(C(O)(c2ccccc2)c2ccccc2)CC1 (stereo not drawn) the results were SMARCA2 activ -2.
`O=C(Cn1c(=O)oc2ccccc21)Nc1cccc(Cl)c1` gave ABCB6 inh 2 99, bovine MsrA act -10, MsrA inhibitor 1 and SMARCA2 activ -4.
For O=C(CSc1nnc(NC(=O)c2ccccc2)s1)NCC1CCCO1 (stereo not drawn) the results were ABCB6 inh 2 100, bovine MsrA act -4, MsrA inhibitor 1, SMARCA2 activ 9.4*, SMARCA2 act conf 2 and VP16 Luc act 6.5*.
`C#CCN1CC(COCCCC)Oc2cccc(Oc3ccc(C(C)(C)C)c(C)c3)c2S1(=O)=O` (stereo not drawn) gave MsrA inhibitor 0 and SMARCA2 activ 0.
For O=C1CC(c2ccccc2)Sc2nc3ccccc3n21 (stereo not drawn) the results were ABCB6 inh 2 101, bovine MsrA act -1, MsrA inhibitor 0, SMARCA2 activ 12*, SMARCA2 act conf 8.8* and VP16 Luc act 8.6*.
Screening COc1cc(N(C)C)ccc1C=c1c2ccccc2n2c1cc(-c1ccccc1)[n+]2C returned ABCB6 inh 2 inactive, bovine MsrA act 4, MsrA inhibitor 0 and SMARCA2 activ -10.
For COCC1CCCCN1Cc1cn[nH]c1-c1ccc2cc(OC)ccc2c1 (stereo not drawn) the results were ABCB6 inh 2 98, bovine MsrA act -3, MsrA inhibitor 0, SMARCA2 activ 11*, SMARCA2 act conf 3 and VP16 Luc act 4.
`C=CCN1C(=O)[C@@H](CC(=O)N2CCCCC2)[C@]2(C(=O)OCC)CCCCC/C=C/12` gave SMARCA2 activ -1.
Screening O=C1C(NC(=O)N2c3ccccc3C=Cc3ccccc32)CCCCN1Cc1cccc(Cl)c1 (stereo not drawn) returned SMARCA2 activ -3.
Screening O=C(CNC(=O)c1ccccc1F)c1ccccc1 returned ABCB6 inh 2 91, bovine MsrA act -8, MsrA inhibitor 1, SMARCA2 activ 10*, SMARCA2 act conf 5 and VP16 Luc act 9.6*.
CC(C)NC(=O)N[C@H]1C[C@@H]2O[C@@H](CO)CC[C@@H]2O[C@@H]1CCc1ccc(-c2ccc(F)cc2)cc1 was read as SMARCA2 activ 0.
Screening CCC(=O)Nc1cc(-c2cc3ccccc3oc2=O)ccc1OC returned ABCB6 inh 2 99, bovine MsrA act -6, MsrA inhibitor 2, SMARCA2 activ 9.3*, SMARCA2 act conf 11* and VP16 Luc act 9.6*.
CC(C)c1cc(C(C)C)c(S(=O)(=O)N2CCCC(C(=O)NCc3cccs3)C2)c(C(C)C)c1 (stereo not drawn) was read as SMARCA2 activ -2.
O=C(CSc1oc(-c2ccc(F)cc2)nc1S(=O)(=O)c1ccccc1)NCC1CCCO1 (stereo not drawn) was read as ABCB6 inh 2 87, bovine MsrA act -3, MsrA inhibitor 0, SMARCA2 activ 8.2*, SMARCA2 act conf 0 and VP16 Luc act -1.

High-throughput results (PubChem BioAssay)
